From PubChem BioAssay
TNF death inh = TNF-alpha cell death inhibition in Jurkat FADD-/- cells; 220,000 compounds, 0.068% hits; activation (protection from cell death), % at 10 µM; AID 463075; Jurkat FADD-/- TNF necroptosis rescue, ATP luminescence, 24 h; 0 = TNF only, 100 = no-TNF cells;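 active means activation, meaning protection from cell death, of at least 50% relative to plate controls; inactive means activation below 50%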;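 further: necroptosis triggered by 40 ng/mL TNF-alpha added together with compound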
eIF4E 4G PPI = blocks eIF4E binding to eIF4G; TR-FRET eIF4E-eIF4GI(517-606) binding, 2 h; P63073+Q04637; inhibition, % at 21.7 µM; 220,000 compounds, 0.37% hits; AID 782;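 active means inhibition above about 30%, limit read from the data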
EBV gp42 inh = blocks Epstein-Barr virus glycoprotein 42 binding; inhibition, % (tested at 21.74 µM); AID 1085; Q1HVG2; Fluorescence polarization binding assay, mP read-out; 220,000 compounds, 0.42% hits; in the data active means inhibition above about 50%
Target sequence (Q1HVG2 whole entry, looked up): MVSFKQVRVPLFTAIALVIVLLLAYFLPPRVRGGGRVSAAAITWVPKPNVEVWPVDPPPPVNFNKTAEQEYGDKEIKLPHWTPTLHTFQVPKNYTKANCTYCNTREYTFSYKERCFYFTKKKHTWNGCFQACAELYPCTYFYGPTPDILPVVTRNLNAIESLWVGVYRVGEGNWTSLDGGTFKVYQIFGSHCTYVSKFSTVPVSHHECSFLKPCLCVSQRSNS
zVAD death inh = blocks zVAD induced death of L929 cells; L929 zVAD necroptosis rescue, ATP luminescence, 24 h; with zVAD 60 µM; viability rescue, % at 10 µM; 220,000 compounds, 0.38% hits; AID 1377;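 active means activation, scaled between plate controls, above about 75%, limit read from the data; inactive means activation under that limit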
zVAD necrop conf = confirmed blocker of zVAD induced death in L929 cells; L929 zVAD-induced necroptosis rescue, ATP luminescence, 24 h; activation (protection from necroptosis), % at 10 µM; shares compounds with zVAD death inh; AID 463117; 760 compounds, 16% hits;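 active means mean protection from necroptosis of at least 50% over duplicate tests; inactive means mean protection below 50%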
Numbers stand for hits; 0 = inactive; - = not tested or not shown. Hits are enriched below; roughly 1.2% of the tested compounds scored in any of these assays.

SMILES	TNF death inh	eIF4E 4G PPI	EBV gp42 inh	zVAD death inh	zVAD necrop conf
Fc1cccc(Cl)c1/C=N/Nc1ccccn1	0	0	0	83.4	0
CC1CCc2c(sc3nc(CN4CCOCC4)nc(NS(=O)(=O)c4cccc([N+](=O)[O-])c4)c23)C1 (stereo unspecified)	0	0	59.3	0	-
Cn1c(=O)n(C)c2cc(NC(=O)CCl)ccc21	0	0	0	83.5	0
COc1cc(C2c3c(n[nH]c3C)C(=O)N2c2ccc(C)cc2)ccc1O (stereo unspecified)	0	0	0	0	-
COc1cc(/C=C2/SC(=S)N(CC(=O)Nc3cccnc3)C2=O)cc(OC)c1OC	0	0	0	0	-
Cc1ccc(CC(=O)N2CCN(C(=O)c3ccco3)CC2)cc1	0	0	0	0	-
c1ccc2c3c([nH]c2c1)-c1[nH]ncc1CC3	95	0	0	91	93
O=C1C(Cl)=C(Nc2ccccc2O)C(=O)N1CCc1ccccc1	0	0	0	0	-
O=C1CCCC2=C1Sc1ccc(Cl)cc1N2	0	0	54	0	-
O=C1CC(=O)N(Cc2ccco2)C(=O)N1	0	31	0	0	-
Cc1ccc(-n2sc3ccccc3c2=O)cc1S(=O)(=O)N1CCCCC1	0	31.7	0	0	-
O=C(Nc1nnc(-c2ccncc2)s1)Nc1ccccc1F	0	0	0	78	0
CN(C)c1ccc(/C=N\NC(=O)c2cccc3cc[nH]c23)cc1	0	0	0	0	-
CC(C)C(C(=O)Nc1nccs1)c1ccccc1 (stereo unspecified)	0	0	0	0	-
Cc1ccc(C(=O)CCC(=O)N2CCN(C(=O)c3ccco3)CC2)cc1	0	0	0	76.2	0
CC1(C(=O)OCC(=O)Nc2ccc3ccccc3c2)CC1(Cl)Cl (stereo unspecified)	0	0	0	78	0
CCC(=O)Nc1cccc(C(=O)Nc2nccs2)c1	0	0	0	86	0
Cc1nnc(N)s1	0	0	0	0	-
Cc1cc(C(=O)N/N=C/C=C/c2ccccc2)n[nH]1	0	0	0	0	-
COc1ccc(OC)c(NC(=O)COC(=O)c2c3c(nc4ccccc24)CCCC3)c1	0	0	0	0	-
O=S(=O)(NC1CCCCC1)c1ccc(N2CCOCC2)nc1	0	0	0	0	-
O=C(COc1ccccc1)n1nc(-c2ccc(Cl)cc2)nc1NCc1ccco1	0	0	0	82.6	0
O=C(Nc1ccc(N2CCCCC2)cc1)C(Cl)c1ccccc1 (stereo unspecified)	0	0	0	77	0
C(=N\Nc1ccccn1)/c1ccc2c(c1)OCCO2	0	0	0	82.6	0
Cc1cc(C(=O)N/N=C/c2cccs2)no1	0	0	0	0	-
SMILES	TNF death inh	eIF4E 4G PPI	EBV gp42 inh	zVAD death inh	zVAD necrop conf
CN(C)c1nc(Nc2ccccc2)nc(Oc2ccc(=O)[nH]n2)n1	0	0	0	0	-
CC(=O)Nc1ccc(S(=O)(=O)N2CCN(Cc3cccc([N+](=O)[O-])c3)CC2)cc1	0	0	0	0	-
COc1ccc(C(=O)/C=C/c2cn(CN3CCN(C)CC3)c3ccccc23)cc1	0	0	0	0	-
CC1CC(NC(=O)c2cnc3n(c2=O)CCS3)CC(C)(C)C1 (stereo unspecified)	0	0	0	0	-
COc1ccc(OC)c2c(C)c(C)[nH]c12	0	0	0	0	-
Cc1cc(C(=O)N/N=C/c2cccs2)n[nH]1	0	0	0	82	0
Cc1nnc(SCC(=O)N2CCN(C(=O)c3ccco3)CC2)n1-c1ccccc1	0	0	0	0	-
OC(CON=C1c2ccccc2-c2ccccc21)CN1CCNCC1 (stereo unspecified)	0	0	0	0	-
CCN(CC)C(=O)COC(=O)c1cc(-c2ccc(OC)cc2)nc2ccccc12	0	0	0	0	-
N#Cc1cccc(NC(=O)CN2C(=O)NC(Cc3ccccc3)C2=O)c1 (stereo unspecified)	0	0	0	0	-
COc1ccccc1NC(=O)c1ccc(-c2nn(C)c(=O)c3ccccc23)cc1	0	0	0	78	0
O=C1Nc2ccccc2/C1=C/c1cccnc1	0	0	0	0	-
CCCN1C(=O)/C(=c2\s/c(=C3\C=Cc4ccccc4N3CC)c(=O)n2-c2ccccc2)SC1=S	0	0	0	0	-
Fc1cccc(/C=N/Nc2ccccn2)c1	0	0	0	76.1	0
O=C(Oc1ccc(-c2cnc3ccccc3n2)cc1)c1cccc([N+](=O)[O-])c1	0	0	0	94	0
CN(C)S(=O)(=O)c1ccc(Cl)c(NC(=O)CN2CCN(Cc3ccc4c(c3)OCO4)CC2)c1	0	0	0	0	-
